Laboratory results from paper PMC4336329 (PLoS ONE, 2015).
About 14,000 (4.5%) of roughly 310,000 compounds showed an effect of 50% or more. The effect is printed as a negative number. The sample as a whole holds a higher share of strong results than the screen did.

Target: human ether-à-go-go-related gene (hERG) potassium channel (human, UniProt Q12809)
Experiment: primary screen, population patch clamp on CHO cells stably expressing hERG; higher = less effect of the substance
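Also: peak tail current of the secondary pulse compared with the same well before compound.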

Sequence of human ether-à-go-go-related gene (hERG) potassium channel (Q12809 whole entry, looked up): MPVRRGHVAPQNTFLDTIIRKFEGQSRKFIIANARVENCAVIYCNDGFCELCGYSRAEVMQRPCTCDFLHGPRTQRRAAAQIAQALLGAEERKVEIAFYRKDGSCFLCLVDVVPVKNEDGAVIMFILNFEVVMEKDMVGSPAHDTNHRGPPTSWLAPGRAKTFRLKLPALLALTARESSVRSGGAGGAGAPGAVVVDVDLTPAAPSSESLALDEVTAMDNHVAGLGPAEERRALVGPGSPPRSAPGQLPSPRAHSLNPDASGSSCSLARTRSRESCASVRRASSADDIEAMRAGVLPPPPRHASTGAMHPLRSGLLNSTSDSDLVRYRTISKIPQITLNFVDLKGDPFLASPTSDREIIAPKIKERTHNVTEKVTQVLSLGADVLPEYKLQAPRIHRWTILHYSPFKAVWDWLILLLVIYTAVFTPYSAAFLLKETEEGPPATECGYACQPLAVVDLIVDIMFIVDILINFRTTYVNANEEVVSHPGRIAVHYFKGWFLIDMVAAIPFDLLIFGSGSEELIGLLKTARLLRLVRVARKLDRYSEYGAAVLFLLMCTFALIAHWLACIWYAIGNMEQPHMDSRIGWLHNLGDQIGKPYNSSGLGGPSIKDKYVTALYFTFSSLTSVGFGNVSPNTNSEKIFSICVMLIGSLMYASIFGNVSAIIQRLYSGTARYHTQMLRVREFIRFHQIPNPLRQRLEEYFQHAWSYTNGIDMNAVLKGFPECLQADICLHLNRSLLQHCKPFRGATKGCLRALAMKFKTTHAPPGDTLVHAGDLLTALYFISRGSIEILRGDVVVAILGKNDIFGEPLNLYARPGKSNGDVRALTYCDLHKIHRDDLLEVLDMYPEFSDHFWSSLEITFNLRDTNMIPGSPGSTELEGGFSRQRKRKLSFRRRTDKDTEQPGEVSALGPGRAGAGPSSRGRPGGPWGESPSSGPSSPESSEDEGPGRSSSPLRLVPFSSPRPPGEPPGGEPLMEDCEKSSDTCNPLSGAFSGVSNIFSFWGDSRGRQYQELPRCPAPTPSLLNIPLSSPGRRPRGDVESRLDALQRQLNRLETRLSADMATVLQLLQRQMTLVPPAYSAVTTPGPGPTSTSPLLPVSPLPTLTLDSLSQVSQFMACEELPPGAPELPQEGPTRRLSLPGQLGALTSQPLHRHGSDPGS

Row | SMILES | hERG current change (%, negative = inhibition) at 10uM [%]
1 | Cc1cc(=O)n2nc(N3CCC(C(=O)NCCc4ccccc4)CC3)sc2n1 | -10.1
2 | COc1ccc(CNCC(O)COc2ccc(C(C)(C)c3ccccc3)cc2)cc1.O=C(O)C(=O)O (stereo not shown) | -12.3
3 | COc1ccccc1NC(=O)CSc1nc2nc(C)cc(C)c2c(=O)[nH]1 | 4.82
4 | O=C(O)C1CC1(c1ccccc1)c1ccccc1 (stereo not shown) | 17.7
5 | Cc1ccc(C(C)C)c(OCC(=O)Nc2ccc3c(c2)nc(CCN2CCCCC2)n3C)c1 | -75.8
6 | O=C(CN1CCN(S(=O)(=O)c2ccc(Cl)cc2)CC1)NC1CCCC1 | -50.2
7 | CC(C)C[C@H]1CN=C(Nc2ccccc2)N1CC1CCCCC1 | -45.7
8 | COc1ccc(OC)c(S(=O)(=O)N2CCC3(CC2)CC(=O)c2ccccc2O3)c1 | -47.1
9 | CC(=O)Oc1ccc(-c2cc3c(OC(C)=O)cc(OC(C)=O)cc3oc2=O)cc1 | 14.1
10 | Cc1onc(-c2ccccc2)c1C(=O)N1CCN(S(=O)(=O)c2ccccc2C(F)(F)F)CC1 | 22.6
11 | O=C(Nc1ccccc1F)c1ccc(CN2CCN(c3ccccc3)CC2)cc1 | -70.7
12 | CC1CCN(S(=O)(=O)c2ccc3ncn(CC(=O)N4CCN(C)CC4)c(=O)c3c2)CC1 | -16.3
13 | Cl.O=C(c1ccco1)N1CCN(C(c2ccccc2F)c2nnnn2CC2CCCO2)CC1 (stereo not shown) | -17.2
14 | OC(CCCN1CCC(O)(c2ccc(Cl)cc2)CC1)c1ccc(F)cc1 (stereo not shown) | -75.7
15 | O=C(CCc1ccc(S(=O)(=O)N2CCOCC2)cc1)N/N=C/c1ccc(O)c(O)c1O | 18.9
16 | CC1(C)Cc2cccc(OCC(=O)N3CCN(c4cccc(C(F)(F)F)c4)CC3)c2O1 | 1.57
17 | CN1CCN(c2nc(-c3ccccc3)cc(C(F)(F)F)n2)CC1 | -19.1
18 | COc1ccc(C(=O)Cn2c(C(=O)/C=C/c3ccccc3)nc3ccccc32)cc1 | -16.4
19 | CCN(CC)CCN(C(=O)c1ccc2c(c1)OCCO2)c1nc2cc3c(cc2s1)OCO3.Cl | -67.3
20 | COc1ccccc1N(C)S(=O)(=O)c1ccc(Cl)c(C(=O)Nc2ccncc2)c1 | -73.4
21 | CCCCCn1c(SCC(=O)CC(=O)OCC)nc2cc(C(=O)N3CCC(C(N)=O)CC3)ccc2c1=O | -17.7
22 | COc1ccc(C(=O)CN2CCN(c3cc(C)nc4ccccc34)CC2)cc1 | -68.8
23 | Cc1cc(NC(=O)CCC(=O)N(Cc2ccccc2)C(C(=O)NC2CCCC2)c2ccco2)no1 (stereo not shown) | -21.8
24 | Cc1ccc2c(c1)C1CN(C)CCC1N2S(=O)(=O)c1ccccc1 (stereo not shown) | -32.4
25 | CC(C)N1CCN(Cc2ccc(OCc3ccccc3)cc2)CC1CCO (stereo not shown) | -51.6

Row | SMILES | hERG current change (%, negative = inhibition) at 10uM [%]
26 | Cc1cc(Cl)ccc1NC(=S)NCCc1ccc(S(N)(=O)=O)cc1 | -16.1
27 | CN(C)CCCn1c(SCc2c(Cl)cccc2Cl)nnc1-c1ccncc1.O=C(O)C(=O)O | -0.471
28 | CCC1CSC(Nc2ccc(C(=O)/C=C/c3ccc(Br)cc3)cc2)=N1 (stereo not shown) | 0.372
29 | COc1ccccc1C1C(C(=O)c2sc(C)nc2C)=C(O)C(=O)N1CCN1CCOCC1 (stereo not shown) | 4.26
30 | O=C(Nn1c(-c2ccccc2)nc2ccccc2c1=O)c1ccco1 | 3.87
31 | Cc1ccc(-c2cc(C(=O)NCCCN3CCOCC3)c3ccccc3n2)cc1C | 0.698
32 | COc1cccc(NC(=O)NCCN2CCCCC2)c1 | -13.7
33 | COc1cccc(CC2(CO)CCCN(Cc3ccc(C)s3)C2)c1 (stereo not shown) | -50.5
34 | Cc1ccccc1NC(=O)CCC(=O)N/N=C/c1c[nH]c2ccccc12 | 2.16
35 | CN(C)S(=O)(=O)N1CCC(C(=O)O)(c2ccccc2)CC1 | 18.7
36 | COc1cccc(NC(=O)COC(=O)CC(NC(N)=O)c2ccc(Cl)cc2)c1 (stereo not shown) | -2.18
37 | Cc1c(C(=O)NC(C)CCc2ccccc2)cccc1[N+](=O)[O-] (stereo not shown) | -18.2
38 | Cc1ccc(Cl)cc1NC(=O)c1cc(NC(=O)C2CCCCC2C(=O)O)ccc1N1CCOCC1 (stereo not shown) | -6.57
39 | COc1cccc(CNC(=O)COc2cccc(-n3cnnn3)c2)c1 | -18.9
40 | COc1ccc(C(=O)CN2CCN(c3ccc(F)cc3)CC2)cc1 | -38.3
41 | CC(C)NC(=O)CN1C(=O)CSc2ccc(S(=O)(=O)N3CCCC3)cc21 | 15.6
42 | Cc1csc2ncnc(NC3CCN(Cc4ccccc4)CC3)c12 | -65.5
43 | CCOC(=O)c1ccccc1NC(=O)C1CCN(c2ncnc3sc(C)c(C)c23)CC1 | -11.4
44 | CSc1ncccc1C(=O)OCC(=O)N1CC(=O)Nc2ccccc21 | 8.21
45 | O=C(NC1CCN(Cc2ccccc2)C1)c1cc(COc2ccc(F)cc2F)on1 (stereo not shown) | -64.2
46 | Cc1ccc(-c2nnc(SCC(=O)N/N=C/c3ccc(C)s3)n2-c2ccc(C)cc2)cc1 | -17.4
47 | CCOc1ccccc1NC(=O)N1CCC(C(=O)c2ccc(F)cc2)CC1 | -32
48 | O=c1c(Cc2ccc(Cl)cc2)c(O)ccn1Cc1cccs1 | 4.04
49 | NC(=O)C1CCN(CC(=O)N2c3ccccc3CCc3ccccc32)CC1 | 19.3
